# A selection: hits, their analogues and other compounds. The true share with any hit is near 8%.
# KB-3-1 cytotox – qHTS assay for MDR1-selective chemotherapeutics: Primary screen using the parental adenocarcinoma cell KB-3-1; 400,000 compounds, 1.4% hits; KB-3-1 viability, CellTiter-Glo ATP luminescence, 72 h; Potency, µM (top dose mostly 46.1 µM), usual class: cytotoxic; AID 1347075, 2019; also: % is scaled to controls: 0 for no effect and ±100 for the full control effect; nearly all actives have a fitted effect of over 60% in size
#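 Viability of parental KB-3-1 cells, measured by CellTiter-Glo luminescence, followed a 72 h incubation at 37 °C with pinned compounds in phenol-red-free DMEM containing 10% FBS.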
# SW480 rerep – A quantitative high throughput screen for small molecules that induce DNA re-replication in SW480 colon adenocarcinoma cells. Potency, µM (titrated, usually from 46.1 µM), inactives show top-dose re-replication activation, actives largely listed as activators. SW480 DNA re-replication, Hoechst DNA content imaging, 48 h. 340,000 compounds, 1.8% hits; also: % of control where 0% means no effect; nearly all actives have a fitted effect of over 55% in size
#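 Cells (250 per well) received 23 nL compound or DMSO by pin tool and were kept 48 hr at 37 C, 5% CO2. Nuclei were then stained with Hoechst for 40 min and scanned for DNA content.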
# HT1080NT lethal – qHTS for induction of synthetic lethality in tumor cells producing 2HG: qHTS for the HT-1080-NT fibrosarcoma cell line. HT-1080-NT fibrosarcoma viability, CellTiter-Glo ATP luminescence, 48 h. Potency, µM (series often up to 46.1 µM), without a hit: top-dose activity, negative = less viability, hits mostly cytotoxic. 360,000 compounds, 1.6% hits. AID 686970, 2013;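 also: NT is the 2HG producing partner of a matched IDH1 knockdown line; 0% = DMSO-treated cells and -100% = media-only wells without cells; nearly all actives have a fitted effect of over 55% in size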
#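 Compounds were tested in concentration-response format on HT-1080-NT cells for 48 hours at 37 degrees C. Cell viability came from CellTiter-Glo luminescence; curves were classified by r2, response magnitude and activity.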
# MCF10A rerep – A quantitative high throughput screen for small molecules that induce DNA re-replication in MCF 10a normal breast cells. MCF 10A DNA re-replication, Hoechst nuclear intensity, 48 h. Potency, µM (titrated, usually from 46.1 µM), inactives show at the top dose activity, positive = re-replication, actives largely listed as activators. 350,000 compounds, 2.9% hits. AID 624296, 2012; also: % of control where 0% means no effect; nearly all actives have a fitted effect of over 50% in size
# HT1080 IDH1KD tx – qHTS for induction of synthetic lethality in tumor cells producing 2HG: qHTS for the HT-1080-IDH1KD cell line; HT-1080 IDH1 knockdown viability, ATP luminescence, 48 h; Potency, µM (top dose mostly 46.1 µM), for inactives: top-dose activity, negative = toxicity, hits mostly cytotoxic; 360,000 compounds, 2% hits;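 also: 0% = DMSO wells and -100% = cell-free medium wells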
#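 IDH1KD HT-1080 cells, 750/well, RPMI + 5% FBS; compound pinned after 2 h settling; 48 h, 37 °C; CellTiter-Glo luminescence; % activity normalised to DMSO and no-cell wells; curves fitted, classed by r2 and efficacy.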
# KB-V1 cytotox – qHTS assay for MDR1-selective chemotherapeutics: Primary screen using the drug-selected MDR subline cells KB-V1 | KB-V1 MDR cells viability, CellTiter-Glo, 72 h | Potency, µM (titrated, usually from 46.1 µM), actives largely listed as cytotoxic | 400,000 compounds, 3.4% hits; also: % is scaled to controls: 0 for no effect and ±100 for the full control effect; nearly all actives have a fitted effect of over 60% in size
#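 Compound-treated KB-V1 multidrug-resistant cells, 72 h, 37 degrees C; viability by CellTiter-Glo. Fitted qHTS curves give the values.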
# The depositor's hits bear a star; i = inactive; ? = inconclusive; · = no result given; [ ] = another dose, or the depositor's remark. Calls follow the shape of the dose curve; as a rule, active = well fitted curve in the direction sought with a large enough effect; inconclusive = small, poorly fitted or top-dose-only effect, or another doubt; inactive = no such curve, though single readings can be large; an effect the other way counts as inactive or inconclusive. Potency is read from the fitted curve at half-maximal effect.
SMILES,KB-3-1 cytotox,SW480 rerep,HT1080NT lethal,MCF10A rerep,HT1080 IDH1KD tx,KB-V1 cytotox
Cc1cc(NC(=O)CSc2nnc3c(C)cc4c(C)ccc(C)c4n23)no1,i,20.6µM*,6.31µM*,20.6µM*,6.31µM*,3.26µM*
COc1ccc(NC(=O)COC(=O)C2CC(=O)N(CCc3ccc(OC)c(OC)c3)C2)cc1Cl (stereo not given),i,?,3.8%,8.7%,18.3%,i
O=C1CCc2cc(S(=O)(=O)Nc3ccc(F)c(Cl)c3)ccc2N1,i,·,·,·,·,i
OCCN(CCO)c1ccc(/C=C/c2ccnc3ccccc23)cc1,?,·,·,·,·,13µM*
Cc1ccc2nc(N/C(N)=N/S(=O)(=O)c3ccc([N+](=O)[O-])cc3)nc(C)c2c1,i,4.2%,-2.7%,7.5%,2.2%,i
CN(C)c1ccc(C=O)c(Cl)c1,i,·,·,·,·,i
CCc1ccccc1NC(=O)c1ccc2c(c1)N(Cc1cccc(Cl)c1)C(=O)c1ccccc1S2(=O)=O,i,·,·,·,·,i
CCSc1nc2c(c(=O)[nH]c(=O)n2C)n1CC(O)COc1ccc(Cl)cc1 (stereo not given),i,·,·,·,·,i
O=C(CN1CCC(NC(=O)c2cccc(F)c2)CC1)NCc1ccccc1F,i,2.6%,1.7%,5.1%,0.0%,18.4µM*
Cc1ccc(CNC(=O)Cn2c(=O)ccc3cc(S(=O)(=O)N4CCC(C)CC4)ccc32)cc1,i,·,·,·,·,?
CC12CCC(C(=O)NCc3ccccc3)(OC1=O)C2(C)C (stereo not given),i,-12.2%,7.3%,4.9%,5.4%,i
Oc1ccccc1C(=S)N1CCN(c2cccc(Cl)c2)CC1,i,-1.2%,-11.6%,6.8%,-18.1%,i
COCCN1Cc2cccc(C(=O)Nc3cccc(-c4nc5ccccc5[nH]4)c3)c2C1=O,?,87.6%,-51.7%,?,16.4µM*,10.3µM*
COC(=O)C1=CN(c2ccc(C)cc2)C(N)=C(C#N)C1c1ccc(OC)cc1 (stereo not given),23.1µM*,·,-28.2%,·,?,23.1µM*
Cc1ccc(C2N3CC4(C)CN2CC(c2ccccc2)(C3)C4=O)cc1 (stereo not given),i,·,·,·,·,i
O=C(c1cccc(S(=O)(=O)NCc2ccccc2)c1)N1CCN(c2cccc(C(F)(F)F)c2)CC1,?,?,?,?,?,16.4µM*
CCCCCCCCCCCCCCCC(=O)Nc1ccn(C2OC(CO)C(O)C2O)c(=O)n1 (stereo not given),?,2.59µM*,-4.3%,-6.3%,?,i
O=C1CCC2(CC1)NC(=O)N(c1ccccc1)N2,i,1.0%,?,24.1%,8.2µM*,i
Cc1ccc(C)c(NC(=O)C2CCN(S(=O)(=O)c3ccc4c(c3)NC(=O)CO4)CC2)c1,i,?,-18.6%,-7.3%,-12.7%,i
CCOc1ccccc1CNCc1ccc(C(=O)O)cc1,i,-10.8%,10.3%,-10.1%,5.7%,i
O=C(NNC(=O)c1csc(-c2cccs2)n1)c1ccc(Cl)cc1,i,·,-29.3%,·,?,i
O=C(NCCCn1ccnc1)c1cc2nc(-c3ccc(Br)cc3)cc(C(F)(F)F)n2n1,i,?,23.1µM*,14.6µM*,?,i
COc1cc(OC)c(Nc2nc3ccccc3c3nncn23)cc1Cl,i,·,·,·,·,i
O=C1NC[C@@H](CCCCN2C[C@H](Cc3ccccc3)N(CCC3CCCCC3)C(=O)C2=O)N(Cc2ccccc2)C1=O,?,·,?,·,20.6µM*,?

# High-throughput results (PubChem BioAssay)
